The values that follow come from ChEMBL document CHEMBL1961873, “Compounds: GSK PKIS; Assays: Nanosyn kinase panel” (2012).

Test [1] concerns the target Tyrosine-protein kinase SYK (Homo sapiens) (UniProt P43405). Particulars: at 1 µM.
The target in test [2] is T1, Tyrosine-protein kinase Tec (Homo sapiens) (UniProt P42680).
T1 sequence (whole entry): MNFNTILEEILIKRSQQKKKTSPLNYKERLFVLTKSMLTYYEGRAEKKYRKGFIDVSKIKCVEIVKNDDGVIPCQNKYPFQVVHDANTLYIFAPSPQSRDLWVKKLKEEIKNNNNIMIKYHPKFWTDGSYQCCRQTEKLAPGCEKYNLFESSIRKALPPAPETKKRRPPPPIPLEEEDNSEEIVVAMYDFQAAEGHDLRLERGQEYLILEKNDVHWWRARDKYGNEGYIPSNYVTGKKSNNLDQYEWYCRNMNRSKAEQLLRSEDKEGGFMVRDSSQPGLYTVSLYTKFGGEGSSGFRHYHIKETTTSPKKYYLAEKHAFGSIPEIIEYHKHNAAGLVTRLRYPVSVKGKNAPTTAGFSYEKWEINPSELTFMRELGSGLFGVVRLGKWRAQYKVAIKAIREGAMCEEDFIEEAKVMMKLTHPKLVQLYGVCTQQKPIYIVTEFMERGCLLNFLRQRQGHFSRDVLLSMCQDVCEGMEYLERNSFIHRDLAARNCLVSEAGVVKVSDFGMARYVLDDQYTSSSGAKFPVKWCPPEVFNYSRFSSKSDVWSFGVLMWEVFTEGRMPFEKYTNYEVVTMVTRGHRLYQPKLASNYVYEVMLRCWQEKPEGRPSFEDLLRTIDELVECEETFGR
Particulars: at 0.1 µM.

Test [3] addresses T1, Tyrosine-protein kinase Tec (Homo sapiens). Particulars: at 1 µM.
Test [4] addresses Angiopoietin-1 receptor (Homo sapiens) (UniProt Q02763). The note with it: at 0.1 µM.
Test [5] shares this target. Particulars: at 1 µM.
In test [6] the target is T2, Non-receptor tyrosine-protein kinase TNK1 (Homo sapiens) (UniProt Q13470).
T2 sequence (whole entry): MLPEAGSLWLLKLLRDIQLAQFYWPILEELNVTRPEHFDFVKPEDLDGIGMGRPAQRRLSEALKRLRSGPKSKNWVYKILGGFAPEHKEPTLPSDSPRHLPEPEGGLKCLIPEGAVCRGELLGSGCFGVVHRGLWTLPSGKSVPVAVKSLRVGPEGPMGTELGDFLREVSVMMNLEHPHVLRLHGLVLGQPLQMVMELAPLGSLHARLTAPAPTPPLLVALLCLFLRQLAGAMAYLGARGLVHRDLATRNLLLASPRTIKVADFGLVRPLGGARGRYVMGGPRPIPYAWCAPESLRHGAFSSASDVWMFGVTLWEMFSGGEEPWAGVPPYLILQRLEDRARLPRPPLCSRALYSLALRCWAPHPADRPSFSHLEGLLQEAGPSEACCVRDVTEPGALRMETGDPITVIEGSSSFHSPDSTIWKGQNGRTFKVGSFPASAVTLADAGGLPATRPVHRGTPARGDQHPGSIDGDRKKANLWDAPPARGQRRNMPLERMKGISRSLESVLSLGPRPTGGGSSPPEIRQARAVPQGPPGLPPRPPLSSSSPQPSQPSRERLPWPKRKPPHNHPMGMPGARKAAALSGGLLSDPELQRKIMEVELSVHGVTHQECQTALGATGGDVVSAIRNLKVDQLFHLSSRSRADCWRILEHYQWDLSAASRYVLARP
Particulars: at 0.1 µM.

In test [7] the target is T2, Non-receptor tyrosine-protein kinase TNK1 (Homo sapiens). Particulars: at 1 µM.
For test [8], the target named is Activated CDC42 kinase 1 (Homo sapiens) (UniProt Q07912). Particulars: at 0.1 µM.
Activated CDC42 kinase 1 (Homo sapiens), sequence (Q07912 whole entry, looked up): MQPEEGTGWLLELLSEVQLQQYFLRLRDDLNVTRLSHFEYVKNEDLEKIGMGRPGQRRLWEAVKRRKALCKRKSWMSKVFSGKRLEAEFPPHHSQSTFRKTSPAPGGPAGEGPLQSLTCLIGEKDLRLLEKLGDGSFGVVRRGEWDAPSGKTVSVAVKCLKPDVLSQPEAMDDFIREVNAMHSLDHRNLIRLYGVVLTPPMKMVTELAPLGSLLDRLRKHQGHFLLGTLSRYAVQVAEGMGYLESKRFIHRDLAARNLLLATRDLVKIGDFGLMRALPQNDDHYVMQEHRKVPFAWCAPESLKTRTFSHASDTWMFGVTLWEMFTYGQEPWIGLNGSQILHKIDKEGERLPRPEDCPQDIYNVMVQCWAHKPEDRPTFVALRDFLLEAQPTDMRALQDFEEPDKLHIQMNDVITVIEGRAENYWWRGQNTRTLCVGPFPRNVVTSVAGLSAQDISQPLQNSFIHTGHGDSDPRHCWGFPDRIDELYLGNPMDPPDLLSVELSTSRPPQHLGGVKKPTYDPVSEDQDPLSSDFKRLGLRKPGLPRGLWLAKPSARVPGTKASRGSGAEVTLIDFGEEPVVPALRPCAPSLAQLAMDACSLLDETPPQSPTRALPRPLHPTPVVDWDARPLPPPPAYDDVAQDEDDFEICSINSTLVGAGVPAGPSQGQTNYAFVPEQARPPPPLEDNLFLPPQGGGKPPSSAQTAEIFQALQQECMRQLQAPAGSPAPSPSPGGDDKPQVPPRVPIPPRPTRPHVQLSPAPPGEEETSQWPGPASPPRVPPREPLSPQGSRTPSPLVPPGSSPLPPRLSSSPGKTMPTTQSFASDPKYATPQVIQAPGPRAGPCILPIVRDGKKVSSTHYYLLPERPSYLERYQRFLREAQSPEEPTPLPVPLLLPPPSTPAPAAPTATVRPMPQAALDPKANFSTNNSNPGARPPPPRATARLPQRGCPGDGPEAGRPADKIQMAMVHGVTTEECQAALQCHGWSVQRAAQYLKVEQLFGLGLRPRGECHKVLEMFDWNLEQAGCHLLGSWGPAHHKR
Test [9] has the same target. Particulars: at 1 µM.
Test [10] addresses High affinity nerve growth factor receptor (Homo sapiens) (UniProt P04629). Particulars: at 0.1 µM.
For test [11] the target is unchanged. The note with it: at 1 µM.
The target of test [12] is BDNF/NT-3 growth factors receptor (Homo sapiens) (UniProt Q16620). Particulars: at 0.1 µM.
For test [13] the target is unchanged. The note with it: at 1 µM.
Test [14] has as its target NT-3 growth factor receptor (Homo sapiens) (UniProt Q16288). The note with it: at 0.1 µM.
Test [15] has the same target. Particulars: at 1 µM.
Test [16] deals with T3, Tyrosine-protein kinase TXK (Homo sapiens) (UniProt P42681).
T3 sequence (whole entry): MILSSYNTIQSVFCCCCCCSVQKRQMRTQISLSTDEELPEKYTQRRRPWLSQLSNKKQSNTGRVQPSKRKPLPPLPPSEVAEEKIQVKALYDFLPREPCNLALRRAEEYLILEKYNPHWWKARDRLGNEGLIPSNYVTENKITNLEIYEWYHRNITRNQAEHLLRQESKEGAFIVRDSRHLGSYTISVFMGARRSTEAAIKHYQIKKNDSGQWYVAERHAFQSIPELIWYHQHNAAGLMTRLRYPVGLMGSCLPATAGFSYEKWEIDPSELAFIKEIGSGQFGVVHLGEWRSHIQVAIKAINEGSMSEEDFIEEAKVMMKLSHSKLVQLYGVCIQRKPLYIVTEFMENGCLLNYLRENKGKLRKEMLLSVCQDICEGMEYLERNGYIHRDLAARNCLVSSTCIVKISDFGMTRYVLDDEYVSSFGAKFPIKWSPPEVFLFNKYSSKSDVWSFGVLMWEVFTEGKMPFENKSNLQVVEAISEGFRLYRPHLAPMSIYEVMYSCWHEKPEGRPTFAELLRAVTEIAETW
The note with it: at 0.1 µM.

In test [17] the target is T3, Tyrosine-protein kinase TXK (Homo sapiens). The note with it: at 1 µM.
In test [18] the target is Non-receptor tyrosine-protein kinase TYK2 (Homo sapiens) (UniProt P29597). Particulars: at 0.1 µM.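 Note: each value is a mean of the inhibition readings.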
Non-receptor tyrosine-protein kinase TYK2 (Homo sapiens), sequence (P29597 whole entry): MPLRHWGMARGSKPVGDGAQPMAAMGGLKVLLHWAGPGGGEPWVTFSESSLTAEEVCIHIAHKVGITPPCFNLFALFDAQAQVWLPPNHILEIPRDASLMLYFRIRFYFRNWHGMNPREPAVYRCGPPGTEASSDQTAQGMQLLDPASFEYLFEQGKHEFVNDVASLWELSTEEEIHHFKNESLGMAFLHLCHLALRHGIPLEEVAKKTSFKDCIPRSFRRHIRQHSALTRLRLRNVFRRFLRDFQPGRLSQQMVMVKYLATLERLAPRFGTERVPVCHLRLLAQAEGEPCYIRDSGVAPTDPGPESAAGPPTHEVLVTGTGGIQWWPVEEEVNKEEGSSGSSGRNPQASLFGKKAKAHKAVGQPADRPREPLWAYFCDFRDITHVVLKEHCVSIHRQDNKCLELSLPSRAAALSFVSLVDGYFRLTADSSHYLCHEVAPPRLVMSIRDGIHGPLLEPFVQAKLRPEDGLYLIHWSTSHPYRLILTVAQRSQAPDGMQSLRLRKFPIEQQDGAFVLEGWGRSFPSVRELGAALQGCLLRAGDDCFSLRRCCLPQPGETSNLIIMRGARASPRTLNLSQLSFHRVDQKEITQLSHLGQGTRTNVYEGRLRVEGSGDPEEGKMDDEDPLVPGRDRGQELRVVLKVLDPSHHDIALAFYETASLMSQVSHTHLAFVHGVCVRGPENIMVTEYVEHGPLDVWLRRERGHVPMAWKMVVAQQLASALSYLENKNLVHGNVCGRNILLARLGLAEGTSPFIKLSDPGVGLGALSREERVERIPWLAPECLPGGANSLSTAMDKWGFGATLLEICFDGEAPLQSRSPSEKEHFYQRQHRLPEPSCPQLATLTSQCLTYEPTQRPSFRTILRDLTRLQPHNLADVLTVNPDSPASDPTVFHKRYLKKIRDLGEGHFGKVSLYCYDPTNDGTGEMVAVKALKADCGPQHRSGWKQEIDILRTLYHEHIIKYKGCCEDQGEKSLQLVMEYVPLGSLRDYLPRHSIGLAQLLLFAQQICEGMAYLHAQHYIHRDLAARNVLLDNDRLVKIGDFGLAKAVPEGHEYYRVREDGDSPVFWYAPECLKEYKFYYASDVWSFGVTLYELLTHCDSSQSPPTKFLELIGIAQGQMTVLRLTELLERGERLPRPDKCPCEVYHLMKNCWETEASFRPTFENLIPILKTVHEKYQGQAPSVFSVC
The target of test [19] is T4, Dual specificity protein kinase TTK (Homo sapiens) (UniProt P33981).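 Note: reported figures are mean TTK inhibition at 1 µM.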
T4 sequence (whole entry): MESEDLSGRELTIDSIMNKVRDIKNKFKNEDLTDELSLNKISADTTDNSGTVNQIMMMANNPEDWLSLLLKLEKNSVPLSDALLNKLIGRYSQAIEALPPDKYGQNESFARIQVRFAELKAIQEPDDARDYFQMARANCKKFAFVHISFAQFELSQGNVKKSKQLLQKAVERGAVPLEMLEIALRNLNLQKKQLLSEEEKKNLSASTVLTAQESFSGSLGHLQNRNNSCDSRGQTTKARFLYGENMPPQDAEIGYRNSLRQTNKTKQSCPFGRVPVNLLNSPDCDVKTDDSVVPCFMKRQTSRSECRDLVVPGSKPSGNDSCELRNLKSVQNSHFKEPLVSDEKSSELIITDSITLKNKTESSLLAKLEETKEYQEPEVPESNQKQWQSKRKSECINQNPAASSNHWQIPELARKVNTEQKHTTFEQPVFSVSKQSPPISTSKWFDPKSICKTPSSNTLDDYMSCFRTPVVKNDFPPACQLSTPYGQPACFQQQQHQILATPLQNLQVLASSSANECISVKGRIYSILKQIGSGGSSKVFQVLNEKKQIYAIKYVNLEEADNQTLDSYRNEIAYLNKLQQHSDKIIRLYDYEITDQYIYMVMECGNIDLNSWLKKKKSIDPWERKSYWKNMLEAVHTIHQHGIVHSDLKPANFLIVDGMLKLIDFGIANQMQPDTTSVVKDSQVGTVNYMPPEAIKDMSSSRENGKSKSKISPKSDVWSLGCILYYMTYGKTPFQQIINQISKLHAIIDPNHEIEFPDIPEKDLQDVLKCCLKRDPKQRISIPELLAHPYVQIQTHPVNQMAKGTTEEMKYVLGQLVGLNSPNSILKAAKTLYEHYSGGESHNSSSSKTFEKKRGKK
The note with it: at 1 µM.

The target of test [20] is T5, Aurora kinase A (Homo sapiens) (UniProt O14965).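 Note: each reported value is a mean percent inhibition of Aurora-A.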
T5 sequence (whole entry): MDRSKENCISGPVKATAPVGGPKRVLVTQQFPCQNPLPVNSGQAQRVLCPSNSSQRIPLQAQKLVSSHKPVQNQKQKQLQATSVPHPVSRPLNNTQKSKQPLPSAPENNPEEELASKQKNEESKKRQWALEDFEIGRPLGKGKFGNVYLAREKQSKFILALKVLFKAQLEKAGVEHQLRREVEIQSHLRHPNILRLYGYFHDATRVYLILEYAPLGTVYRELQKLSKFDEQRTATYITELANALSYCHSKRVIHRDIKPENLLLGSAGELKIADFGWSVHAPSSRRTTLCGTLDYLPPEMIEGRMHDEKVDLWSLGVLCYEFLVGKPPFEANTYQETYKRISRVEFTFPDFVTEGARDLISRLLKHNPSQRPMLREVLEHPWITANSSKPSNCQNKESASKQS
The note with it: at 0.1 µM.

The structures appear in SMILES notation.

NT-3 growth factor receptor (Homo sapiens), sequence (Q16288 32-839 limits assumed): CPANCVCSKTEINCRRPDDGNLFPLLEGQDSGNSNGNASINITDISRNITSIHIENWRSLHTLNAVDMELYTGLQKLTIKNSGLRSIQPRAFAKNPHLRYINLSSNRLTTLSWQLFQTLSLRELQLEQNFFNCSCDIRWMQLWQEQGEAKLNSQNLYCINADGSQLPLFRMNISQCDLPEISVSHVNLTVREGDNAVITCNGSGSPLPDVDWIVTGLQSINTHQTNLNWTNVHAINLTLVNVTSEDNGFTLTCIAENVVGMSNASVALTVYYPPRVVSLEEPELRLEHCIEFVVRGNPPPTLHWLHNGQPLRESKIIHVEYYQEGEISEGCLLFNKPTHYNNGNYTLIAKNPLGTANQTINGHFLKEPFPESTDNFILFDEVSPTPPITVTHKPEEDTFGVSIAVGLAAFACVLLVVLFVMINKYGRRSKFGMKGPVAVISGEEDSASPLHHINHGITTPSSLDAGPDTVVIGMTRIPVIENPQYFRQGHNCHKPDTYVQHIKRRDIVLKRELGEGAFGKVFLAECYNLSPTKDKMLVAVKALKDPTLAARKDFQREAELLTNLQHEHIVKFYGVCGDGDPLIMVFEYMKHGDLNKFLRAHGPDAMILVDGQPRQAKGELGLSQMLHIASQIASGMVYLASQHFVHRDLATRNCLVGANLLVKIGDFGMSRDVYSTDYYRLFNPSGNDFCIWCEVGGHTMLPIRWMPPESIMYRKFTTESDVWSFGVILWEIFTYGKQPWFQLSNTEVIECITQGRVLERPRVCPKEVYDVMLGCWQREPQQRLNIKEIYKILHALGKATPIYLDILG
High affinity nerve growth factor receptor (Homo sapiens), sequence (P04629 33-796 limits assumed): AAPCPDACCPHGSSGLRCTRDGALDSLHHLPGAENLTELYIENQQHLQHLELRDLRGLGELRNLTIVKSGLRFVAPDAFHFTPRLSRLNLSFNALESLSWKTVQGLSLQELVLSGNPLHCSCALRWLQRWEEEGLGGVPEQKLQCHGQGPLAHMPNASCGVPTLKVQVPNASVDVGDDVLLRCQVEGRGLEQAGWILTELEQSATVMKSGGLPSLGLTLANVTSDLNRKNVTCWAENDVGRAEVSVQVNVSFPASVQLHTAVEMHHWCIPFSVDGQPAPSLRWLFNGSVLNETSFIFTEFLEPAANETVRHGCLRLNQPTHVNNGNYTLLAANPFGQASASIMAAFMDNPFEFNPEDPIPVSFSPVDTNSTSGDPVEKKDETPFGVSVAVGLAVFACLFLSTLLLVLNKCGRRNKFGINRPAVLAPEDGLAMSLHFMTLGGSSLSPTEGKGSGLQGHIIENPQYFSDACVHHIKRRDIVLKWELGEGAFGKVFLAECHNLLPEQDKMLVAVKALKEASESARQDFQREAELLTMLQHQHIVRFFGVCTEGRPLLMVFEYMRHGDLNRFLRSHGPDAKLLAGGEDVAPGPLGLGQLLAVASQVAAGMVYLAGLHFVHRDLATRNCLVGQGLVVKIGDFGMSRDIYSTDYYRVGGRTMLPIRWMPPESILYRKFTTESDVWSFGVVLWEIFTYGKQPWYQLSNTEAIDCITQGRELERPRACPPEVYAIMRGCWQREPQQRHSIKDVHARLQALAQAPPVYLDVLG
Angiopoietin-1 receptor (Homo sapiens), sequence (Q02763 whole entry): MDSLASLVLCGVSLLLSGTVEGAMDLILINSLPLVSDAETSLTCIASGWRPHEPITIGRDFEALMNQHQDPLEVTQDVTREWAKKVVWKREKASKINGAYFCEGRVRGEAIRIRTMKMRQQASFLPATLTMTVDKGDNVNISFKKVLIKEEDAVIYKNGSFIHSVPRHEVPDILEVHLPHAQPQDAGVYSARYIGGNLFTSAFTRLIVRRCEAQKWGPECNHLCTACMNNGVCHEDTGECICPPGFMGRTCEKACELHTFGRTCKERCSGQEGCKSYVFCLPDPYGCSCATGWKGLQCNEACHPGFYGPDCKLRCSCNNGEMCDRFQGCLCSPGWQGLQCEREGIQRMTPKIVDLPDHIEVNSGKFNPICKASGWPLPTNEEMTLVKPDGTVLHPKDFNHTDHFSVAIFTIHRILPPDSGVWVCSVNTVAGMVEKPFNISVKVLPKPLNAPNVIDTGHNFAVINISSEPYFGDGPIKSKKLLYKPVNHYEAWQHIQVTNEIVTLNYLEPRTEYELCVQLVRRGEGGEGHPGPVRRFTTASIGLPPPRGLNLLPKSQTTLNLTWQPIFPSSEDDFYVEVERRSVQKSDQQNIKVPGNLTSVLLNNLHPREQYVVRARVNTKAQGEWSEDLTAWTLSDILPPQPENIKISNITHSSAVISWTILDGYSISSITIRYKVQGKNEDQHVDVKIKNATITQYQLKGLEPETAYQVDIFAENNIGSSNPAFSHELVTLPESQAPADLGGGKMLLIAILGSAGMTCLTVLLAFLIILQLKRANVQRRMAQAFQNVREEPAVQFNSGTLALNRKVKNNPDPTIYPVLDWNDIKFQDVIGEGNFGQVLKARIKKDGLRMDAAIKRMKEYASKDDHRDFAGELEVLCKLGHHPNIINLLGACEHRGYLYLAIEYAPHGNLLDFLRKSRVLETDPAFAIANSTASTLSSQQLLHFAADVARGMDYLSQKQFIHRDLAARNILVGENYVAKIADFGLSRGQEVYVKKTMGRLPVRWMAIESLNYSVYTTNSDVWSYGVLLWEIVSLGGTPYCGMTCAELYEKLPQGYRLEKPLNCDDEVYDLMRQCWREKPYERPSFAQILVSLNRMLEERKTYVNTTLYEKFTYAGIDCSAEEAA

Consider `COc1cc2ncnc(Nc3ccc4c(cnn4Cc4ccccc4)c3)c2cc1OC`, for which the inhibition in test [1] was determined as 0.48%; in [2], 3.95%; in [3], 17.7%; in [4], 4.78%; in test [5], 10.2%; in test [6], 7.1%. Further, the inhibition in test [7] was determined as 35.6%; in test [8], 0.51%; in test [9] it was 4.91%; in test [10], 0.45%; in test [11] it was 2.18%; in test [12], 2.13%. Moreover, the inhibition in test [13] is 3.38%; in [14], 1.5%; in test [15] it was 2.59%; in [16] it was 0.73%; in test [17], 4.56%; in [18], -1.09%. The values for the inhibition in test [19] and in [20] were 13.2% and 1.22%, respectively.

In the case of `CCCN1CCCC(c2ccc(Nc3nc(Nc4cc(F)ccc4C(N)=O)c4cc[nH]c4n3)c(OC)c2)C1` (stereo not given), the inhibition was found to be 75.8% in test [1]; 4.67% in [2]; 9.82% in [3]; 4% in [4]; 4.28% in [5]; 41.2% in test [6]. In addition, the inhibition in test [7] was 81%; in test [8], 5.79%; in test [9], 41.1%; in [10], 3.35%; in test [11] it was 5.65%; in test [12], 4.46%. The inhibition was 6.11% in test [13]; 3.36% in test [14]; 5.51% in test [15]; 3.48% in test [16]; 6.47% in test [17]; -2.19% in test [18]. For the same molecule, the inhibition in test [19] is 79.6%; in [20], 1.81%.

Take `CS(=O)(=O)Nc1cccc(-c2ccc3c(NC(=O)C4CC4)n[nH]c3c2)c1`: the inhibition in test [1] is 0.89%; in test [2] it was 2.55%; in test [3], 3.97%; in test [4], 1.52%; in test [5], 7.04%; in test [6], 2.45%. The inhibition was -6.75% in test [7]; -0.85% in [8]; -2.06% in test [9]; -1.92% in test [10]; 2.02% in test [11]; 0.05% in test [12]. For the same molecule, the inhibition is 0.23% in test [13]; -0.22% in test [14]; 5.08% in [15]; -1.12% in test [16]; 2.67% in [17]; 0.85% in [18]. The inhibition in test [19] turned out to be 5.01%; in test [20] it was 2.68%.

As for `Nc1nccc(-c2c(-c3ccc(F)cc3)ncn2CCCN2CCOCC2)n1`, the inhibition in [1] was -0.03%; in test [2], 3.86%; in test [3], 3.98%; in [4], 8.3%; in test [5] it was 8.42%; in test [6], 1.92%. In addition, the inhibition in test [7] was 5.56%; in test [8], 0.21%; in test [9] it was 1.33%; in test [10] it was -0.29%; in test [11] it was 2.15%; in [12], 1.18%. The inhibition was 6.6% in test [13]; 0.23% in test [14]; 4.59% in test [15]; 3% in test [16]; 3.47% in test [17]; -3.95% in [18]. The inhibition in [19] was 6.61%; in [20], 3.86%.

`COC(=O)c1ccc2c(c1)C(=Cc1cc(Br)c(O)c(Br)c1)C(=O)N2`: the inhibition in [1] was -1.69%; in test [2], 9.11%; in [3], 7.75%; in test [4], 3.09%; in test [5], 3.01%; in [6] it was 25.5%. Besides, the inhibition in test [7] came out at 70.2%; in test [8], 0.88%; in test [9], 8.96%; in [10] it was 2.4%; in test [11], 6.54%; in [12], 3.26%. For the same molecule, the inhibition came to 8.43% in test [13]; 2.35% in test [14]; 12.1% in [15]; 6.42% in [16]; 12.3% in test [17]; 5.83% in test [18]. The inhibition stood at 25.2% in [19] and 30.8% in test [20].

`CC(C)c1ccc(Nc2nccc(-c3cnn4ncccc34)n2)cc1`: the inhibition stood at 9.02% in test [1]; 2.28% in test [2]; 7.14% in test [3]; 2.92% in test [4]; 4.32% in test [5]; 5.68% in test [6]. Also, the inhibition in test [7] was determined as 49.3%; in [8], 0.39%; in test [9], 2.14%; in test [10], 3.65%; in test [11] it was 7.94%; in [12] it was 2.01%. Also, the inhibition in test [13] was 6.18%; in test [14] it was 3.36%; in [15], 9.1%; in test [16] it was 1.69%; in test [17], 3.04%; in test [18], -0.82%. Besides, the inhibition was determined as 22.2% in test [19] and 6.2% in test [20].

With `CCS(=O)(=O)c1ccc(OC)c(Nc2ncc(-c3cccc(OC)c3)o2)c1`, the inhibition in [1] was -2.39%; in [2], 8.3%; in [3] it was 35.5%; in test [4], 3.35%; in test [5], 16.1%; in [6] it was 49%. Moreover, the inhibition in test [7] was determined as 90.6%; in test [8], 2.52%; in [9] it was 15.3%; in test [10], 7.51%; in test [11] it was 30.9%; in test [12], 7.72%. Moreover, the inhibition in [13] is 43.5%; in test [14], 11.7%; in test [15], 49.3%; in test [16], 14.5%; in test [17], 53.4%; in test [18], -5.06%. The results for the inhibition in test [19] and in test [20] were 7.02% and 4.52%, respectively.

One may read the inhibition as the relative decrease from the control value, in per cent.
